Our source for the AC50 and outcome values is PubChem BioAssay (EPA / NIEHS).

Records with an inconclusive call do not appear. The source made the active and inactive calls. Rule for the calls: active = hit-call score of the fitted dose curve at least 0.9, where 1 is the maximum; inconclusive = response in the unintended direction; inactive = score below 0.9.

A word on the AC50: it is the midpoint of the concentration-response curve, whichever way the signal moves.

mouse Estrogen Receptor alpha (Era), Esr1 (gene 13982), sequence (P19785 whole entry, looked up): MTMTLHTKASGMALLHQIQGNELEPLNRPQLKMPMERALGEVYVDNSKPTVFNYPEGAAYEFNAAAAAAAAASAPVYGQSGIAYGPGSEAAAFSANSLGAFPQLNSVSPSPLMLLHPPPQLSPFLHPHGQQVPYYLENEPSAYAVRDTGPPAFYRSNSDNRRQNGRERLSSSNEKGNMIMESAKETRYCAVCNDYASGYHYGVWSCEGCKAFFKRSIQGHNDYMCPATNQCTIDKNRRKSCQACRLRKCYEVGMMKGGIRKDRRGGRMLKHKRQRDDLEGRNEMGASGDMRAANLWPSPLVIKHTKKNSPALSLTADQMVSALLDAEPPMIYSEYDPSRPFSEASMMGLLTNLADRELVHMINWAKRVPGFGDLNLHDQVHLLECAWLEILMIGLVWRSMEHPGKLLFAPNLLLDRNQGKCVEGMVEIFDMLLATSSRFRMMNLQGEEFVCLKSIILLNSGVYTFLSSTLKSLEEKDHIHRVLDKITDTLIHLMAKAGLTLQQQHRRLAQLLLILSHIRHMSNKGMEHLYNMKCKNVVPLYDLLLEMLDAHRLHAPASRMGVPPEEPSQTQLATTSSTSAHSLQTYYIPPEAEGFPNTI
Agonist Androgen Response Element (ARE), AR (gene 367), sequence (P10275 whole entry, looked up): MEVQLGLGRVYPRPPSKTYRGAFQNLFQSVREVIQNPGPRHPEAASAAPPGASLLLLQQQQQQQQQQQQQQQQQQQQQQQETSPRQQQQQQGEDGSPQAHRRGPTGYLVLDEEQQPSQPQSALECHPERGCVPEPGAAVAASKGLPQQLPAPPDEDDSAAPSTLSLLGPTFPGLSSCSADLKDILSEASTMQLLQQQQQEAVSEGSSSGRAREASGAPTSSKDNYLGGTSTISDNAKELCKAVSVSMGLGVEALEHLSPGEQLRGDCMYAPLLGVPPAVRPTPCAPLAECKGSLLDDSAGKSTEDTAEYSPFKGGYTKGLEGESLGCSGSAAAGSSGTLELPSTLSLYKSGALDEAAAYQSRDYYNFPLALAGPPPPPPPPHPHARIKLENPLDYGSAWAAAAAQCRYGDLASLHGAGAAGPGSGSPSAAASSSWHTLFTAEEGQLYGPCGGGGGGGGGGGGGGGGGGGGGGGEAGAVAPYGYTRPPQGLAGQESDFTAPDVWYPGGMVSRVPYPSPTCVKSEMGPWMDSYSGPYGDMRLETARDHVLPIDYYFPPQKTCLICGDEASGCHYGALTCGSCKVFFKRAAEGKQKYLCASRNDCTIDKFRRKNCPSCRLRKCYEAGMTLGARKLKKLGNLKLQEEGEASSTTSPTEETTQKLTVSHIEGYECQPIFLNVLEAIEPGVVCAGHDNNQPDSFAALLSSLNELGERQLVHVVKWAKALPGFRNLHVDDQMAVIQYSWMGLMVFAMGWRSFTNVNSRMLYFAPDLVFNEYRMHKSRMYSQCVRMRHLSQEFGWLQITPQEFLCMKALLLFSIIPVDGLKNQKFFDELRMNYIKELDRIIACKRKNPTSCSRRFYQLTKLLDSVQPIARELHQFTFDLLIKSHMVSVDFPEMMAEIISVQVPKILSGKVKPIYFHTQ

In the first assay the target is mouse Estrogen Receptor alpha (Era), Esr1 (gene 13982) (UniProt P19785). Description: NVS_NR_mERa: NovaScreen (NVS) Nuclear Receptor Binding Assay for mouse Estrogen Receptor alpha (Era) (AID 2283378).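 Note: hit means loss of bound radioligand signal relative to DMSO.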 An outline of the steps:
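Extracted mouse Era incubated with tritiated or iodinated radioligand plus test chemical, 18 h. Bound fraction separated on filters, counted by scintillation. DMSO = negative control/baseline; duplicate single-point at 25 uM, then concentration-response follow-up.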
For the molecule `CC(Cc1ccc(O)c(O)c1)C(C)Cc1ccc(O)c(O)c1` (centres undefined), the concentration at half-maximal activity (AC50) is 1.82 µM (active).

Take `C#C[C@]1(O)CC[C@H]2[C@@H]3CCc4cc(OC)ccc4[C@H]3CC[C@@]21C`: the call was inactive.

`C(=C(c1ccccc1)c1ccccc1)c1ccccc1`: the half-maximal activity concentration (AC50) was 8.44 µM (active).

Consider `c1ccc(B(c2ccccc2)c2ccccc2)cc1`, for which the call was inactive.

In the case of `CCCCC(CC)COP(=O)(O)OCC(CC)CCCC` (centres undefined), the outcome was inactive.

In the case of `Oc1ccc(Nc2ccccc2)cc1`, the molecule was called inactive.

A further assay addresses Agonist Androgen Response Element (ARE), AR (gene 367) (UniProt P10275). Description: OT_AR_ARELUC_AG_1440: Odyssey Thera (OT) 24-hour CHO-K1 Luciferase Assay for Agonist Androgen Response Element (ARE) (AID 2283379). An outline of the steps:
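CHO-K1 cells carrying an ARE-driven luciferase reporter were exposed to compounds for 24 h. Luminescence was then read after adding a D-luciferin/ATP mix, and activity was scored as a gain in signal over DMSO vehicle.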
In the case of `CNC(=S)NC`, the molecule was classed as inactive.

On to `[Co]`, for which the call was inactive.

`CCCCCCC(C)OC(=O)CCCCC(=O)OC(C)CCCCCC` (centres undefined): the outcome was inactive.
